Data on 115 compounds can be found in ChEMBL document CHEMBL4513216, “Probing the Open Global Health Chemical Diversity Library for Multistage-Active Starting Points for Next-Generation Antimalarials” (ACS Infect Dis, 2020).

About 8,600 (12%) of roughly 69,000 compounds showed an effect of 50% or more. Only a selection was taken, and strong results are over-represented in it overall.

The assay concerns Plasmodium berghei. As to the kind of experiment: Screen against P. berghei liver stage (PbLuc), transformed with Luciferase, at 10uM. Format: functional, HepG2. Conditions: tested at 10 uM.
Consider `CCS(=O)(=O)N1CCC2(CCN(Cc3ccc(C)o3)C2)C1` (stereo not given), for which the INHIBITION is 13.1%.
Then `COC(=O)c1ccc(C(=O)NCc2ccc(Br)cc2)cn1`, with 45.8%; and `CN(CCC#N)C(=O)CN1CCCC1c1cccs1` (stereo not given), with -85%; and `CCNC(=O)NC(=O)CN1CCC(c2c[nH]c3ccc(OC)cc23)CC1`, with 62.6%.
In the case of `CC(C)n1cnnc1CCNCc1cn(CCC(N)=O)c2ccccc12`, the INHIBITION was 6.94%.
`CN(C)C[C@]12COC[C@H]1CN(Cc1ccc3ccccc3n1)C2`: the INHIBITION worked out at 4.02%.
For the compound `Cc1ccc(S(=O)(=O)NC(=O)C2(c3ccc(F)cc3)CCC2)c(C)c1`, the INHIBITION worked out at 20%.
Then `c1ccc(Cn2cc3c(n2)C(CNCc2ccco2)OCC3)nc1` (stereo not given), with -4.86%; and `c1ccc(-c2ncn(CCCN3CCOCC3)c2-c2ccncc2)cc1`, with 55.4%.
For `O=C(C1CCC1)N1CCC(c2ncc3c(n2)CCNC3)CC1`, the INHIBITION was -12.9%.
Under `Nc1cc(C(=O)N2CCCC3(C=Cc4ccccc4O3)CC2)ccn1` (stereo not given) stands 34.8%; under `CC(=O)NCc1nccnc1C1CCN(C(=O)c2cc[nH]n2)CC1`, -19.7%.
Consider `N#Cc1cccc(C(=O)N2CCN(c3ncccn3)CC2)c1`, for which the INHIBITION is recorded as 62.1%.
Turning to `O=C(Cc1ccc(F)cc1F)NCC(=O)Nc1ccccn1`, the INHIBITION turned out to be 45%.
Consider `Cn1cccc1C(CNC(=O)c1ccc(F)cc1F)N1CCCCCC1` (stereo not given), for which the INHIBITION came out at 34.7%.
Consider `CN(Cc1nc2c(cnn2C)c(=O)[nH]1)Cc1ccco1`, for which the INHIBITION came to -5.07%.
`Cc1cnn(CC2CCN(c3cc(C(C)C)nc4ccnn34)CC2)c1`: the INHIBITION was determined as 21.2%.
Under `CN(C)S(=O)(=O)N1C[C@H](Oc2cccnc2)[C@H]2OCCC[C@H]21` stands 14.2%; under `COc1ccc(OCc2cc(C(=O)N3CCCCO3)n[nH]2)c(Cl)c1`, -9.42%.
For `CCCc1cc(CN(C)C2CCSCC2)n[nH]1`, the INHIBITION is reported as 50.1%.
Under `CCCc1nnc(N2CCN(c3cccc(C)c3C)CC2)o1` stands 30.1%; under `Cn1cc(C2CCCN2Cc2csc(C(C)(C)C)n2)cn1` (stereo not given), 55.9%.
Turning to `CCn1cc(NC(=O)C2CCN(Cc3nc(C)c(C)o3)CC2)cn1`, the INHIBITION is 8.31%.
Turning to `CN1CCN(Cc2cccnc2)C(=O)C12CCN(Cc1ccco1)CC2`, the INHIBITION stood at 32.1%.
Then `CC(C)n1ccnc1C1CCCN(c2nc3ccccc3s2)C1` (stereo not given), with 61.2%; and `COCCN1C(=O)CCC12CCCN(C(=O)CC1CC1)CC2` (stereo not given), with -15.9%; and `COCc1cc(CN(C)C(=O)c2c[nH]nc2-c2cccc(F)c2)n[nH]1`, with -11.2%.
Under `CCOCC(=O)NC(C)c1cc(C)ccc1C` (stereo not given) stands 30.5%.
Consider `Cc1nc(C)n(CC2CN(CCCOc3ccccc3C)CCO2)n1` (stereo not given), for which the INHIBITION is given as 24.4%.
Under `NC(=O)C1CCCN1C1CCN(C(=O)c2cccc3c2OCO3)CC1` (stereo not given) stands 8.59%; under `CNC(=O)N1CC[C@@H]2CN(CCc3cccc(OC)c3)S(=O)(=O)[C@@H]2CC1`, 8.31%; under `CO[C@@H]1CC[C@H]2[C@H]1OCCN2C(=O)C1CCOCC1`, 33%.
For `Cn1nc(C(=O)NN2CCOCC2)c(Cl)c1C(F)(F)F`, the INHIBITION is reported as -23%.
For `Cc1cc(NCC2(O)CCOCC2)nc2ccccc12`, the INHIBITION was 71.7%.
For `Cc1cc(CNc2ccccc2N2CCCCC2)no1`, the INHIBITION turned out to be 28.6%.
`CC(C)NC(=O)N1CCc2ncc(CN3CCOCC3)n2CC1`: the INHIBITION stood at 21.6%.
Under `NCCO[C@H]1C[C@@H](O)C12CCN(C1Cc3ccccc3C1)CC2` stands 43%.
Take `Cn1cc(CN2C[C@H]3CCC[C@@H](CNc4nccn4C)[C@H]3C2)cn1`: the INHIBITION was 23.1%.
In the case of `Cn1cccc1C(=O)N1CCC2(CC1)CN(c1ccsc1)C(=O)CO2`, the INHIBITION came out at 71.9%.
In the case of `COCCC1CCN([C@@H]2c3ccccc3C3(CCNCC3)[C@H]2O)CC1`, the INHIBITION is recorded as 11.6%.
In the case of `CC1CCCN(Cc2ccc(OCc3nccn3C)cc2)C1` (stereo not given), the INHIBITION amounted to 33.3%.
Under `CCC(NC1CCCC1)c1ccc(S(C)(=O)=O)cc1` (stereo not given) stands 22.1%; under `COc1cccc(Cn2c(C3CCNCC3)cc3cccnc32)c1`, 10.82%; under `CCN1CCCC(O)(c2nc(C)c(CCOc3ccccc3F)s2)CC1` (stereo not given), 7.52%.
For `O=C(O)CCc1cc2n(n1)CCCN(C(=O)c1ccc(Cl)s1)C2`, the INHIBITION is reported as 51.5%.
Take `CCn1c(C2CCCN(Cc3ccc(F)cc3Cl)C2)nn(C)c1=O` (stereo not given): the INHIBITION is listed as -36.4%.
As to `COc1cc(N2CC[C@H](O)[C@@H]2Cc2cnn(C)c2)ncn1`, the INHIBITION is 22.7%.
With `CC(=O)NCc1noc2c1CN(Cc1cccs1)CC2`, the INHIBITION is recorded as 6.83%.
Under `CCOCC(=O)N1CCC2(CC1)COCCN2CCN(C)C` stands -3.33%; under `CC(CN1CCOCC1)NC(=O)N1CCN(S(C)(=O)=O)CC1` (stereo not given), -34.4%.
Under `CCOC(=O)[C@H]1[C@@H](O)C(=O)N(C)C12CCN(C(=O)OC)CC2` stands 29.8%.
With `COc1ccc(-c2cc(CN)ccc2F)c(OC)c1OC`, the INHIBITION was found to be 30.9%.
On to `CC(=O)NCC1CCC2(CCN(c3ncc(C(C)=O)c(C)n3)CC2)O1` (stereo not given), for which the INHIBITION is 56.7%.
Then `Cc1nc(C2CCCN2C(=O)c2ccccc2)ncc1C(N)=O` (stereo not given), with 40.4%.
As to `Cn1c(=O)c2cc(C(=O)NCc3ccccn3)ccc2n(C)c1=O`, the INHIBITION was 26.3%.
Consider `Cc1c(C(=O)NCC(C)C)nnn1-c1cccc2c1CCN(C(C)C)C2`, for which the INHIBITION is on record as 38%.
As to `CCCNc1ncc(CN2CCOC(Cc3cccc(F)c3)C2)cn1` (stereo not given), the INHIBITION was -45%.
Then `COc1cc(N2CCC3(CC2)CN(S(C)(=O)=O)c2ccccc23)ncn1`, with 46.4%.
In the case of `CC(=O)NCC(=O)N1CCOC2(CCCN(c3cccnc3)C2)C1` (stereo not given), the INHIBITION is reported as 6.8%.
Under `CNC(=O)c1cc(C2CCCNC2)n[nH]1` (stereo not given) stands 5.34%; under `c1ccc(CN2CC[C@]3(C[C@@H](Oc4ccccn4)CO3)C2)nc1`, 31.3%; under `Cc1cc(NC(=O)C(C)Oc2ccc3c(c2)OCO3)no1` (stereo not given), 14.6%.
For the compound `COCC1c2nnn(C)c2CCN1C(=O)c1ccc(OC)c(F)c1` (stereo not given), the INHIBITION is listed as 44.8%.
For `CN(C)c1ccc(C(=O)NCc2csc(Br)c2)cn1`, the INHIBITION is 1.75%.
For `Cc1cc(NCc2ccccc2CN2CCCCC2)n2ncnc2n1`, the INHIBITION is listed as 54.4%.
With `Cc1cc2c(cc1Cl)C=CC1(CCN(CC(=O)NC3CCCC3)CC1)O2`, the INHIBITION stood at 80%.
Turning to `CC(C)c1ccc(C(=O)O)cc1S(=O)(=O)Nc1ccc(=O)n(C)c1`, the INHIBITION is recorded as -3.87%.
As to `c1cncc(COCc2nnn3c2CN(Cc2ccsc2)CC3)c1`, the INHIBITION was found to be -9.26%.
Turning to `COc1ccc(-c2nnc(SC(C)C(=O)NC3CCCC3)[nH]2)c(OC)c1` (stereo not given), the INHIBITION is given as 51.7%.
For `Cc1ccc2c(c1)c(CNC(=O)C1CCCN(CC(N)=O)C1)nn2C` (stereo not given), the INHIBITION is 10.5%.
Then `N#Cc1cc(F)c(N2CCC(NS(=O)(=O)c3cccs3)CC2)c(F)c1`, with 62.9%.
Under `Cc1cc(C)cc(CCC(=O)N(C)CCc2cn[nH]c2)c1` stands -10.2%.
Consider `Cc1nc(C)c(CN2CCOC[C@H](Oc3ccc(S(C)(=O)=O)cc3)C2)s1`, for which the INHIBITION is 26.4%.
With `CC(C)Cn1cc(NCc2cscn2)cn1`, the INHIBITION is recorded as -24.5%.
For the compound `CN1[C@@H](c2ccccc2)[C@@H](C(=O)NCc2ccccn2)C[C@@]1(C)C(=O)O`, the INHIBITION stood at 60.1%.
With `CCS(=O)(=O)N1CCc2cc(C(=O)NC)c(N(C)C)nc2CC1`, the INHIBITION amounted to 19.8%.
Then `Cc1ccc(CN2CCNC(C(=O)NC3CC3)C2)cc1C` (stereo not given), with -2.25%; and `CC(C)c1nsc(N2CCSCC2)n1`, with -8%.
On to `CCN(CC1CCCO1)C(=O)Nc1cc(C)ccc1S(C)(=O)=O` (stereo not given), for which the INHIBITION was -12.2%.
`Cc1cnc(C(NC(=O)NCC2(CO)CC2)C2CC2)s1` (stereo not given): the INHIBITION amounted to 22.8%.
Turning to `Cn1cnnc1SCC(=O)NC1CC(=O)N(CCc2cccc(Cl)c2)C1` (stereo not given), the INHIBITION was found to be 6.29%.
Then `Cc1ncc(-c2ccnc(NCCO)n2)c(C2CCCCC2)n1`, with 79.7%; and `Cc1ccc(CNC(c2ccccc2)c2nccn2C)cc1C` (stereo not given), with 54.9%; and `CC(=O)N1CC(C)CN(Cc2ccon2)c2ccccc21` (stereo not given), with 18%.
Take `COC(=O)N1CCN(c2ncnc3nc(C)cc(C)c23)CC1`: the INHIBITION was 20%.
Then `CN(Cc1cnn(C)c1)CC(O)c1ccc2c(c1)OCCCO2` (stereo not given), with 18.8%; and `O=C(CCCc1ccccc1)N1CCC(Nc2cccnn2)CC1`, with -6.44%.
`CC(Cn1cccn1)NCc1nc(-c2ccco2)no1` (stereo not given): the INHIBITION is listed as 12.7%.
`O=C(COc1ccccc1Br)N1CCOc2ccncc21`: the INHIBITION stood at 9.35%.
In the case of `CN(C)[C@H]1CCCCN(Cc2cnc(NCc3ccccc3)nc2)C1`, the INHIBITION is listed as 57.5%.
Take `O=C1N(Cc2ccc(F)cc2)CCCC12CCN(C1CCSCC1)C2` (stereo not given): the INHIBITION is reported as 33.3%.
Turning to `COc1c(C2CCCN2CC(=O)Nc2nc(C)cs2)c(C)nn1C` (stereo not given), the INHIBITION was determined as 31.9%.
In the case of `COC(=O)c1cc(CN2CCN(c3ncccc3C)CC2)ccc1O`, the INHIBITION was found to be 71%.
On to `CCOC[C@@H]1CC[C@H]2[C@H](CCN2S(=O)(=O)Cc2ccccc2)O1`, for which the INHIBITION is reported as 57.1%.
With `Cc1noc(C)c1CN(C)C(=O)CCOc1ccc(Cl)cc1`, the INHIBITION is reported as 2.65%.
Consider `Cc1nccn1-c1ccc(NS(=O)(=O)c2cnn(C(C)C)c2)cn1`, for which the INHIBITION came out at -2.97%.
Under `CC(NCc1cccc(S(=O)(=O)N(C)C)c1)c1cccnc1` (stereo not given) stands 21.9%; under `COCCC(=O)N1CCC2(CCN(Cc3ccc(OC)c(F)c3)C2)C1` (stereo not given), -10.3%.
Regarding `CNC(=O)NC(=O)CN(Cc1ccc(C#N)cc1)Cc1cccc(F)c1`, the INHIBITION is given as -0.85%.
As for `CN1CCC(N(C)C(=O)CCc2ccc(F)c(F)c2)C1=O` (stereo not given), the INHIBITION turned out to be 17.9%.
With `COCc1cc(N2CCOC(c3ccc(Cl)cc3)C2)ncn1` (stereo not given), the INHIBITION came out at 8.64%.
With `Cc1nn(C)c(C)c1C(=O)N1CCOCC1CC(=O)c1ccco1` (stereo not given), the INHIBITION is on record as 17.4%.
As to `O=C(c1cc2c(s1)CCOC2)N1CCCCC1Cn1cccn1` (stereo not given), the INHIBITION is recorded as -5.07%.
Then `CCSc1ncc(CN2CCN(c3ccc(C#N)cc3)C(=O)C2)cn1`, with 3.73%.
For `Cc1cccc(OCC2CCCN(C(=O)CCn3ccccc3=O)C2)c1` (stereo not given), the INHIBITION stood at -10.2%.
For the compound `Cc1nn(C)c(C)c1CN(C)C1CCN(c2ncnc3[nH]cnc23)CC1`, the INHIBITION is 48.9%.
In the case of `Cc1cccc(CN2CCC3(CCCN(C(=O)N4CCCC4)C3)C2=O)n1` (stereo not given), the INHIBITION was found to be -29.3%.
Consider `CN1CCN(CCOc2ccc(NC(=O)c3ccncc3)cc2)CC1`, for which the INHIBITION amounted to 27%.
Take `O=C(CCCNC(=O)Nc1ccc(F)cc1)Nc1cn[nH]c1`: the INHIBITION was 20.7%.
For the compound `CC1CCN(CC(=O)NC2CCN(C(C)c3ccccc3)CC2)CC1` (stereo not given), the INHIBITION is -1.845%.
On to `COCCN1CCCC1c1nccnc1Nc1nccs1` (stereo not given), for which the INHIBITION was 61.9%.
On to `Cc1cc(C(=O)N2CCn3cc(CN4CCOCC4)nc3C2)no1`, for which the INHIBITION is listed as 68.4%.
For `Cc1ccsc1C(=O)NCc1ccnc(N2CCN(C)CC2)c1`, the INHIBITION is 4.45%.
On to `CS(=O)(=O)NCC1CCCN(C(=O)c2cc3ccccc3o2)C1` (stereo not given), for which the INHIBITION amounted to 57.8%.
Take `CC(C)n1[nH]c(=O)c2c1NC(=O)CC2c1ccc(C#N)cc1` (stereo not given): the INHIBITION worked out at -1.04%.
